Reference: PubChem BioAssay AID504332 (National Center for Advancing Translational Sciences (NCATS), 2011)
Out of some 350,000 compounds screened, about 31,000 (8.9%) were called active. Entries that show only a call come without a potency. Roughly 15% stayed inconclusive and do not appear here. The full list was thinned out, with actives kept by preference. Unmarked numbers belong to inactive results. Calls come from the whole dose curve; as a rule, active = well fitted inhibition curve with a large enough effect; inconclusive = small, poorly fitted or top-dose-only effect; inactive = no such curve, though single readings can be large or run the other way.

Target: Histone-lysine N-methyltransferase EHMT2 (Homo sapiens) (UniProt Q96KQ7)
Sequence (Q96KQ7 913-1193 limits assumed): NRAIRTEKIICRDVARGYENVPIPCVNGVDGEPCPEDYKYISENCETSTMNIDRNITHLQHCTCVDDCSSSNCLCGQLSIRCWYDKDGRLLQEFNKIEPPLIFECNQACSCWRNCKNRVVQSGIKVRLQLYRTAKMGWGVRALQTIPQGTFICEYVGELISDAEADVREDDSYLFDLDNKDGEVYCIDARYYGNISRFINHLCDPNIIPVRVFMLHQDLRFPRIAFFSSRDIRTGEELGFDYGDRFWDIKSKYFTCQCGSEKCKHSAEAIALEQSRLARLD
Test: qHTS Assay for Inhibitors of Histone Lysine Methyltransferase G9a; note: nearly all actives have a fitted effect of over 75% in size
Conditions: G9a H3K9 monomethylation, AlphaScreen, 2 h; series mostly up to 59 µM
Method in brief: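 Chemiluminescent proximity detection of H3K9 monomethylation, read after 10 min bead incubation in the dark. Reaction: 20 nM G9a, 500 nM biotin-H3K9 peptide, 20 uM SAM cofactor, 2 h, room temperature, following 15 min enzyme-compound preincubation.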
Potency is the fitted concentration of half-maximal effect.

| SMILES | Potency | activity, negative = inhibition |
| --- | --- | --- |
| O=C(NCCC1CCCCN1S(=O)(=O)c1ccc(Cl)cc1)C(=O)NCc1ccco1 (configuration not stated) |  | -5.87% [at 0.501 µM] |
| COc1ccc2sc(N(CCCN(C)C)C(=O)c3ccc(S(=O)(=O)N(C)C4CCCCC4)cc3)nc2c1 |  | -7.7% [at 2.33 µM] |
| Cc1nc2cc3c(cc2s1)OCO3 | inactive |  |
| Cc1cc(/C=C2/SC(=O)N(CC(=O)N3CCCC3)C2=O)ccc1N1CCOCC1 | inactive |  |
| Cc1ccc(NC(=O)CSc2nc3c([nH]c4ccccc43)c(=O)n2-c2ccccc2)c(C)c1 | inactive |  |
| CCOc1ccc(/C=N/Nc2nncc(-c3ccccc3)n2)cc1OC | inactive |  |
| COc1ccc(S(=O)(=O)c2cn(C)c3cc(N4CCCCC4)c(F)cc3c2=O)cc1 | inactive |  |
| Cc1cc(N2CCOCC2)nc2ccc(NC(=S)N3CCN(Cc4ccccc4)CC3)cc12 | 50.1 µM (active) |  |
| C/C(=N\NC(=S)NC1CCCCC1)c1ccc(C)o1 | 50.1 µM (active) |  |
| COc1ccc(C(C)NC(=O)C23CC4CC(CC(C4)C2)C3)cc1 (configuration not stated) | inactive |  |
| CCCCNC(=O)C1CCCN(c2nnc(C)c3c(C)n(-c4ccc(Cl)cc4)nc23)C1 (configuration not stated) | inactive |  |
| COc1ccc(NC(=O)c2cc(-c3ccc(C)cc3)on2)cc1 |  | -5.29% [at 0.501 µM] |
| Cc1nn(-c2ccccc2)c2c1c(C)c(CCC(=O)NCC1CCCO1)c(=O)n2C (configuration not stated) | inactive |  |
| CC(C)C(C)(C#N)NC(=O)CSc1nc2scc(-c3ccccc3)c2c(=O)[nH]1 (configuration not stated) | 28.2 µM (active) |  |
| COc1ccccc1NC(=O)C(=O)c1cc(C)n(-c2ccccc2F)c1C | inactive |  |
| NNc1nnc(NN)c2ccccc12 | 25.1 µM (active) |  |
| CCC(C(=O)N1CCN(S(=O)(=O)c2sc(C(=O)O)c(C)c2C(=O)O)CC1)c1ccccc1 (configuration not stated) |  | -9.12% [at 2.33 µM] |
| COc1ccc(C(=O)N(Cc2ccccc2)c2ccc(C)cc2)cc1S(=O)(=O)N1CCOCC1 |  | 8.07% [at 0.501 µM] |
| CC1CN(C2CCN(C(=O)COc3ccccc3)CC2)CC(C)O1 (configuration not stated) | 8.91 µM (active) |  |
| CCC1(CC)Cc2ccccc2-c2nc(CCl)[nH]c(=O)c21 |  | -21.1% [at 102 µM] |
| CCN(CCCNC(=O)c1ccc2c(c1)NC(=O)CN2C)c1cccc(C)c1 | 7.94 µM (active) |  |
| Cc1cc(C)cc(NC(=O)CSc2nc(=O)n(CCN3CCOCC3)c3c2CCC3)c1 | inactive |  |
| COc1ccc(NC(=O)Nc2cccc3cccnc23)cc1 | inactive |  |

| SMILES | Potency | activity, negative = inhibition |
| --- | --- | --- |
| Cc1ccc(C)c(NC(=O)Cn2ccn(-c3ccc(F)cc3)c(=O)c2=O)c1 | inactive |  |
| COc1ccc(/C=C(\NC(=O)c2ccccc2)C(=O)NCCN2CCOCC2)cc1OC |  | 11.3% [at 102 µM] |
| Cc1ccc(CNS(=O)(=O)CCNC(=O)c2ccccc2)cc1 | inactive |  |
| COc1ccc(CCNC(=O)CCCCCNC(=O)N2CCn3c2nc2ccccc23)cc1OC | inactive |  |
| COC(=O)c1ccc(NC(=O)CCc2c(C)nn(-c3ccc(N4CCCC4)nn3)c2C)cc1 | inactive |  |
| CCC1Nc2ncnc(N3CCN(c4ccccc4)CC3)c2N(Cc2ccc(Cl)cc2)C1=O (configuration not stated) |  | 3.93% [at 2.33 µM] |
| Cc1ccc2nc(NC(=O)c3nc(SCc4ccccc4F)ncc3Cl)sc2c1 | inactive |  |
| COC(=O)N1CCC2(CCCN(Cc3ccccc3OC)C2)CC1 |  | 2.95% [at 12.7 µM] |
| Cc1ccsc1-c1cc(C(=O)O)c2c(ccc3ccccc32)n1 | inactive |  |
| Cc1cc(-c2ccc(C)c(S(=O)(=O)N3c4ccccc4CC3C)c2)on1 (configuration not stated) | inactive |  |
| Cc1cc(NC(=O)CSc2nc(C(C)C)nc3sc4c(c23)CCC(C)C4)no1 (configuration not stated) | 1 µM (active) |  |
| COc1ccccc1NC(=O)COC(=O)c1ccccc1SCC(=O)N1CCCC1 | inactive |  |
| O=C(Nc1ccccc1N1CCOCC1)c1ccncc1 |  | -10.3% [at 2.33 µM] |
| Cn1ccc(=Nc2ccc(NC(=O)c3ccc(N=c4ccn(C)c5ccc([N+](=O)[O-])cc45)cc3)cc2)cc1 | 15.8 µM (active) |  |
| O=S(=O)(N1CCOCC1)N1CCN(c2ccccc2F)CC1 | inactive |  |
| CCOC(=O)Cn1c(=O)n(Cc2ccc(OC)cc2)c(=O)c2cccnc21 | inactive |  |
| COc1ccc(-c2cc(C(=O)N(C)CC(=O)Nc3ccccc3Cl)c3ccccc3n2)cc1OC | inactive |  |
| O=C(Cn1cnc2ccccc2c1=O)Nc1cccc(S(=O)(=O)N2CCCCC2)c1 |  | 6.9% [at 102 µM] |
| CCc1nnc(NC(=O)CSc2nc3c(c(=O)n2-c2ccccc2OC)SCC3)s1 |  | -12.8% [at 12.7 µM] |
| O=c1c2cccnc2n(Cc2cccc(F)c2)c(=O)n1Cc1ccccc1Cl | inactive |  |
| Cc1ccc(S(=O)(=O)N2CCC(C(=O)OCC(=O)N3CC(=O)Nc4ccccc43)CC2)cc1 | inactive |  |
| COc1ccc(N2CCN(C(=S)Nc3ccc(S(N)(=O)=O)cc3)CC2)cc1 | 8.91 µM (active) |  |
| Cc1cccc(OCC(=O)NCCCNC(=O)c2ccccn2)c1 | inactive |  |

| SMILES | Potency | activity, negative = inhibition |
| --- | --- | --- |
| Cc1onc(-c2c(F)cccc2Cl)c1C(=O)N(C)CC(=O)Nc1cccc(F)c1 | inactive |  |
| COc1ccc(OCC(=O)NNC(=O)c2cccc(C)c2)cc1 | inactive |  |
| CCn1cc(C(=O)NCCc2ccccc2)c(=O)c2cc(S(=O)(=O)N3CCCCCC3)ccc21 | inactive |  |
| COc1ccc(CC(=O)Nc2nnc3n2CCS3)cc1OC | 12.6 µM (active) |  |
| CCN(CC(=O)NCc1cccs1)C(=O)/C=C/c1ccc(C)cc1 |  | 9.99% [at 12.7 µM] |
| Oc1ccccc1-c1nc(/C=C/c2ccc(F)cc2)no1 | inactive |  |
| Cc1nc2ccccn2c(=O)c1NC(=O)c1c(F)cccc1F | inactive |  |
| NC(=O)C(=O)N/N=C/c1ccc([N+](=O)[O-])o1 | inactive |  |
| O=C1/C(=C/c2coc3ccc(O)cc3c2=O)SC(=S)N1c1ccccc1 |  | -31.3% [at 12.7 µM] |
| CCn1c(CNC(=O)C23CC4CC(CC(C4)C2)C3)nnc1SCC(=O)Nc1ccc(OC)cc1 | inactive |  |
| COc1ccccc1C1/C(=C(/O)c2ccc(C)cc2)C(=O)C(=O)N1Cc1ccco1 (configuration not stated) | inactive |  |
| CCC(C)(C)c1ccc(OCC(=O)N(C)C)c(C(C)(C)CC)c1 | inactive |  |
| CC1CCCN(CC(=O)Nc2cc(Cl)ccc2Oc2ccccc2)C1 (configuration not stated) |  | -0.626% [at 102 µM] |
| COc1cc(OC)c(OC)cc1/C=C/c1nc2ccccc2c(=O)n1-c1ccc(Br)c(C)c1 | inactive |  |
| Cc1ccc(NC(=O)C(C)OC(=O)Cc2c[nH]c3ccccc23)cc1S(=O)(=O)N1CCOCC1 (configuration not stated) | 35.5 µM (active) |  |
| CCOC(=O)C1=C(C)NC(=O)NC1c1ccccc1 (configuration not stated) |  | -1.24% [at 102 µM] |
| Cc1cccc(S(=O)(=O)c2cn(Cc3ccccc3)c3cc(N4CCOCC4)c(F)cc3c2=O)c1 | inactive |  |
| O=C(NCCCn1ccnc1)C(=O)c1cn(CC(=O)N2CCCCCC2)c2ccccc12 | inactive |  |
| Cc1c(-c2nsc(NC(=O)c3cccc(Cl)c3)n2)nnn1-c1ccccc1C(F)(F)F | inactive |  |
| COc1cc(C(=O)NCC(c2ccc(Cl)cc2)N2CCOCC2)cc(OC)c1OC (configuration not stated) | inactive |  |
| COc1ccc(N2C(=O)CC(SC(C)C)C2=O)cc1 (configuration not stated) | inactive |  |
| Cc1ccccc1NC(=O)CN1C(=O)C(C)(C)c2ccccc21 | inactive |  |
| Cc1ccc(CN2COc3cc(C)c4c(oc(=O)c5ccccc54)c3C2)cc1 | 12.6 µM (active) |  |

| SMILES | Potency | activity, negative = inhibition |
| --- | --- | --- |
| CCOC(=O)Cn1c(CN(Cc2ccccc2)Cc2ccccc2)nc2c1c(=O)[nH]c(=O)n2C | inactive |  |
| CC(=O)N(Cc1cc(=O)[nH]c2ccccc12)c1ccc(C)cc1C | 31.6 µM (active) |  |
| Cc1cccn2c(=O)c3cc(C(=O)NC4CCCCC4)sc3nc12 | inactive |  |
| O=S(=O)(Nc1ccc(-c2ccc(N3CCOCC3)nn2)cc1)c1cc(Cl)ccc1Cl |  | -28.8% [at 2.33 µM] |
| O=C(COC(=O)Cc1ccc(Br)cc1)Nc1ccc(N2CCOCC2)cc1 | inactive |  |
| CC(C)C(NC(=O)c1c(F)cccc1F)C(=O)NCc1ccncc1 (configuration not stated) | inactive |  |
| O=[N+]([O-])c1ccc(O)c(/C=N/Nc2ccccc2[N+](=O)[O-])c1 | 20 µM (active) |  |
| COc1ccc(/C=N/NC(=O)c2cccc(C(F)(F)F)c2)cc1 | inactive |  |
| Nc1nnc(SCn2nnc3ccccc3c2=O)s1 | 28.2 µM (active) |  |
| CC(NC(=O)CCc1cn(Cc2ccccc2Cl)c2ccccc12)c1ccccc1 (configuration not stated) | inactive |  |
| CCOc1cc(/C=N/NC(=O)CN2CCCCC2)ccc1O |  | 21.9% [at 102 µM] |
| CCOc1ccc(OCC)c(NC(=O)C(NS(=O)(=O)c2ccc3c(c2)oc(=O)n3C)C(C)C)c1 (configuration not stated) | 56.2 µM (active) |  |
| Cc1ccc(-c2csc(NC3OC(=O)c4ccccc43)n2)cc1 (configuration not stated) | inactive |  |
| Cc1ccc(C(=O)CSc2nc(-c3ccccc3)nc3c2CCCC3)c(C)c1 | inactive |  |
| COC(=O)c1ccc(NC(=O)CSc2nnc(-c3ccncc3)n2C)cc1 | inactive |  |
| CCc1n[nH]c(=S)n1/N=C/c1c[nH]c2ccc(Br)cc12 | 8.91 µM (active) |  |
| Cc1ccc(C)c(NC(=O)COC(=O)CSc2ccccc2)c1 |  | 0.0476% [at 12.7 µM] |
| CSCCC(NC(=O)COc1ccccc1)C(=O)N(C)CC(=O)Nc1ccc(C)cc1 (configuration not stated) | inactive |  |
| CCOc1ccc(CCNC(=O)c2cc3c(=O)n(C)c4ccccc4c3n2C)cc1 | inactive |  |
| Cn1c(=O)[nH]c(=O)c2c1nc(N1CCN(C(c3ccccc3)c3ccccc3)CC1)n2CCO | inactive |  |
| CCOc1ccc(S(=O)(=O)N2CCN(C(=S)NCC3CCCO3)CC2)cc1 (configuration not stated) | inactive |  |
| Cc1cc(S(=O)(=O)N2CCOCC2)ccc1OCC(=O)Nc1cccc(C(F)(F)F)c1 | inactive |  |
| Cc1ccc(NC(=O)NC(C)c2c(-n3cccc3)sc(C)c2C)c(C)c1 (configuration not stated) | inactive |  |
